The structures appear in SMILES notation. In all, about 65,000 compounds went through this assay and about 2,100 (3.2%) showed an effect of 50% or more. The median lay at about -52%. The list comes from a sample in which strong results are over-represented; it also holds similar structures and randomly drawn compounds.

The test system of this test is Plasmodium falciparum. Briefly: Screen against P. falciparum Asexual Blood Stage (ABS), at 5uM. Format: functional, Dd2. Particulars: tested at 5 uM.
Regarding `Cc1cccc(CN2C[C@H](OCc3ccccn3)[C@H]3COC[C@H]32)n1`, the INHIBITION turned out to be -21.3%.

For `Cc1ccc(N2CC[C@@H]3CN(Cc4cccc(C)n4)C[C@@H]3C2)nn1`, the INHIBITION came to -27.5%.

Consider `Cc1cccc(CN2CC[C@H]3C[C@H](C)O[C@@H]3C2)n1`, for which the INHIBITION is listed as -37.4%.

Consider `CN1CCN(C[C@H]2OC[C@@H]3CCN(Cc4ccsc4)C[C@@H]32)CC1`, for which the INHIBITION worked out at 77.7%.

Take `COc1cc(CNCCNC(=O)c2ccc(O)cc2)ccc1SC`: the INHIBITION came to 26.9%.

For the compound `O=C(c1ncccn1)N1C[C@@H]2CN(CC3CC3)CCO[C@@H]2C1`, the INHIBITION is -14.4%.

With `Cc1cccc(CN2CCC3(CCN(c4cccnc4)C3=O)C2)n1` (stereo unspecified), the INHIBITION is -18.3%.

Turning to `Cc1ccc(CN2CCO[C@H]3[C@@H](OCc4cccnc4)CC[C@@H]32)o1`, the INHIBITION is listed as 3.59%.

Consider `Oc1cc(C2CCCCN2Cc2cccs2)nc(-c2ccccn2)n1` (stereo unspecified), for which the INHIBITION was 85.9%.

For `CC(=O)Nc1cccc(-c2ccccc2CCN)c1`, the INHIBITION is recorded as -108%.

For the compound `CN(C)CCNC(=O)CCn1ncc2c(Cl)cccc21`, the INHIBITION is recorded as 71%.

As for `COc1cc(CNCC(O)c2ccccc2F)cc2c1OCO2` (stereo unspecified), the INHIBITION is listed as 78%.

Take `CC(C)Nc1cc(-c2c[nH]nc2C2CCN(C(=O)C3CCC3)C2)ccn1` (stereo unspecified): the INHIBITION amounted to 83.7%.

For the compound `CC(C)c1nc(CN2CCN(C(=O)Cc3ccccc3Cl)CC2)no1`, the INHIBITION was found to be 10.3%.

As to `CC(C)CN1C(=O)C2(CCCC2)NC1c1cccnc1` (stereo unspecified), the INHIBITION is reported as -8.76%.

As to `CCC(O)CN1CCN(C(=O)Cc2nc(-c3ccco3)oc2C)CC1` (stereo unspecified), the INHIBITION is reported as -62.9%.

Turning to `CCC[C@H]1CN(c2nc(CO)cs2)C[C@@H]1NC(=O)C1(COC)CC1`, the INHIBITION turned out to be 71.7%.

Regarding `CCN(C)C[C@@H]1CN(Cc2cccc(Cl)c2)C[C@@H]1CO`, the INHIBITION is 83.6%.

As for `O=C(C1CC1)N1CCC2(CC1)OCCO2`, the INHIBITION was -77.4%.

Turning to `CCCn1cc(C(=O)NCCS(N)(=O)=O)c2ccccc21`, the INHIBITION came to -25.6%.

Take `Cn1cc(CN2CCN3C[C@H](Oc4cccnc4)C[C@H]3C2)cn1`: the INHIBITION was -50.7%.

In the case of `Oc1cccc(CN2C[C@@H]3CC[C@H]2CN(Cc2ccncc2)C3)c1`, the INHIBITION is listed as -31.9%.

In the case of `Cc1cc(N(C)C)cc(C2CCN(S(=O)(=O)c3cccs3)C2)n1` (stereo unspecified), the INHIBITION was 84.1%.

As for `O=C(O)CN1CCC(F)(F)C2(CCN(c3ccccn3)C2)C1` (stereo unspecified), the INHIBITION is on record as -77.3%.

`CC(Cn1cccn1)NCc1cccc(C#N)c1` (stereo unspecified): the INHIBITION turned out to be -46.4%.

Turning to `O=C(CC(F)(F)F)N1C[C@H]2CCN[C@H]2C1`, the INHIBITION was -86.8%.

In the case of `Cc1ccccc1CNCC(O)c1ccc(OC(C)C)cc1` (stereo unspecified), the INHIBITION is given as 92.4%.

For `CC[C@H](C)[C@@H](CO)NC(C)Cc1ccc(F)cc1` (stereo partly specified), the INHIBITION was 41.2%.

For the compound `Cc1nc(-c2cc(Cl)cc3c2OC(CN)C3)c[nH]1` (stereo unspecified), the INHIBITION was 94.4%.

Regarding `Cc1ccc(N2CCO[C@H]3CN(Cc4cccnc4)C[C@H]32)nn1`, the INHIBITION was determined as -18.3%.

Consider `O=C(Cc1ccc(O)c(Cl)c1)N1CCN(CC2CC2)[C@@H]2CS(=O)(=O)C[C@@H]21`, for which the INHIBITION was -53.2%.

`COc1ccnc(CN2CCCC(CCc3ccc(F)cc3)C2)c1OC` (stereo unspecified): the INHIBITION is reported as 88.9%.

Consider `O=C(Nc1ccc(Cn2cccn2)cc1)N1CCC2(CC1)OCCO2`, for which the INHIBITION was -153%.

`COC[C@]12COC[C@H]1CN(Cc1cccnc1OC)C2`: the INHIBITION is on record as -130%.

With `CC1=NOC2(CCN(Cc3c[nH]c4ccccc34)CC2)C1`, the INHIBITION is given as -17.9%.

As for `CC(O)CN1CCC(CNCc2cccc(Cl)c2)CC1` (stereo unspecified), the INHIBITION came out at 87.9%.

As for `CN1C(=O)C2(CCN(CCO)C2)c2ccccc21` (stereo unspecified), the INHIBITION is reported as -143%.

Regarding `Cc1ccc(C(=O)N2C[C@H](N3CCOCC3)[C@@H]3OCCC[C@@H]32)cn1`, the INHIBITION is -62.2%.

Take `Cc1cc(C(=O)N2CC[C@@H](N(C)C)[C@@H]2Cc2ccccc2)no1`: the INHIBITION worked out at 74.4%.

Turning to `CN(C)CCN(C)C[C@H]1CN2CC[C@H]1C[C@@H]2CNC(=O)Nc1ccsc1`, the INHIBITION worked out at -49.3%.

As for `CC(C)N1CCC2(CCCN(c3nccc(C(F)(F)F)n3)C2)CC1`, the INHIBITION is recorded as 81.9%.

Turning to `CCc1ccccc1OCCN(C)C(=O)CN1CCCC1`, the INHIBITION was determined as 75.4%.

Take `CO[C@H]1COCCN(Cc2c[nH]c3ccccc23)C1`: the INHIBITION is listed as -48.4%.

For the compound `COc1cc(N2CC[C@@H]3OCCN(C)[C@H]3CC2)ncn1`, the INHIBITION is on record as -67.4%.

As to `Cn1ccnc1CN1CC2(CCN(Cc3ccncc3)C2)C1`, the INHIBITION is -45.8%.

For the compound `CNc1ncccc1CN1CCN2CCN(C)CC2C1` (stereo unspecified), the INHIBITION is -92.1%.

For `CC(C)Nc1cc(-c2c[nH]nc2C2CCN(C(=O)C3CC3)C2)ccn1` (stereo unspecified), the INHIBITION amounted to 80.9%.

Regarding `COc1ccc(NC(=O)CCN2CC=C(c3cnn(C)c3)CC2)c(C)c1`, the INHIBITION is reported as -33.1%.

`NC(Cc1nc(-c2ccccc2)no1)c1ccccc1` (stereo unspecified): the INHIBITION is given as -253%.

`NCC1Cc2cc(Cl)cc(-c3cncc(C(=O)N4CCCCC4)n3)c2O1` (stereo unspecified): the INHIBITION turned out to be 76%.

Turning to `Cc1n[nH]c(C)c1CC(=O)N1CCCN(C)C2(CCN(C)CC2)C1`, the INHIBITION is reported as -107%.

The values above are taken from ChEMBL document CHEMBL4513216, “Probing the Open Global Health Chemical Diversity Library for Multistage-Active Starting Points for Next-Generation Antimalarials” (ACS Infect Dis, 2020).
